From PubChem BioAssay (NCATS)
Several values for one entry are separate records, joined by “and”; a condition that tells them apart may be missing. Equal entries are not always repeated. Results filed as inconclusive are left out. Some compounds were tested as several samples or in several runs, with calls that do not always agree. Activity calls are given as the source filed them. Unless noted, calls come from the whole dose curve; as a rule, active = well fitted curve in the direction sought with a large enough effect; inconclusive = small, poorly fitted or top-dose-only effect, or another doubt; inactive = no such curve, though single readings can be large; an effect the other way counts as inactive or inconclusive.

Columns and labels:
[1] = P-glycoprotein substrates identified in KB-3-1 adenocarcinoma cell line, qHTS therapeutic library screen (AID 1346986); note: nearly all actives have a fitted effect of over 60% in size;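 note: potency is the fitted concentration of half-maximal effect; potency is for cytotoxicity meaning loss of cell viability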
In short: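 KB-3-1 parental cells and P-gp-overexpressing KB-8-5-11 (colchicine omitted during assay) plated at 500 cells/well, dosed in dose-response, incubated 72 h at 37 degree C. CellTiter-Glo luminescence read; KB-8-5-11 also tested with tariquidar.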

[2] = Primary qHTS for inhibitors of nuclear receptor binding SET domain protein 2 (NSD2) in an isogenic RCH-ACV NSD2 p.E1099K mutant (9B) (AID 1645876); note: nearly all actives have a fitted effect of over 70% in size; note: potency is the fitted concentration of half-maximal effect
[3] = Primary qHTS for inhibitors of nuclear receptor binding SET domain protein 2 (NSD2) in an RCH-ACV wild type WT cells (2C) (AID 1645877); note: nearly all actives have a fitted effect of over 70% in size; note: potency is the fitted concentration of half-maximal effect
[4] = molecular target: Phospholipid hydroperoxide glutathione peroxidase GPX4 (Homo sapiens) (UniProt P36969); assay: Primary qHTS Assay for Inhibitors of Recombinant Selenoprotein Glutathione Peroxidase 4 (GPX4) (AID 1845192); conditions: outcome: dose series up to 50 µM unless noted; note: % is set by controls: 0 for no effect and ±100 for the full control effect; nearly all actives have a fitted effect of over 65% in size
Sequence of Phospholipid hydroperoxide glutathione peroxidase GPX4 (Homo sapiens) (P36969 whole entry, looked up): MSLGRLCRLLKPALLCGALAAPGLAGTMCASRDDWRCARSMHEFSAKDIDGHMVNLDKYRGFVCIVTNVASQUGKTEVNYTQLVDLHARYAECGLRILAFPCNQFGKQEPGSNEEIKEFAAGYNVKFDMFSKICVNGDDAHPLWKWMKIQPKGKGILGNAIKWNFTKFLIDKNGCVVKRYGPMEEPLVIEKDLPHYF
In short: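 GR-coupled readout: 100 nM GR, 1 mM GSH, 0.5 mM NADPH; NADPH fluorescence (ex 340/em 450 nm) read at t=0 and after 15 min RT. GPX4 200 nM, preincubated 30 min with compound; substrate 0.5 mM CHP.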

[5] = qHTS drug screen for cell cycle checkpoint inhibitors in PARPi-resistant BRCA-mutant ovarian cancer cell lines. (AID 1963452; calls by dose curve); conditions: PEO1/OlaR viability, CellTiter-Glo luminescence, 96 h, stronger effect = lower value
In short: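 PEO1, PEO4 and PEO1/OlaR ovarian cancer cells, 600 per well, exposed 96 h at 37C to a dilution series. Viability read by CellTiter-Glo luminescence, normalized to DMSO and empty wells; activity summarized as Z-AUC.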

[6] = molecular target: Tyrosine-protein kinase Yes (Homo sapiens) (UniProt P07947); assay: qHTS for small molecule inhibitors of Yes1 kinase: Primary Screen (AID 686947); note: potency is the fitted concentration of half-maximal effect; nearly all actives have a fitted effect of over 60% in size
In short: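 ADP-Glo luminescence readout; final 4 nM Yes1, 0.1 mM ATP, 0.3 mg/mL poly(E4Y), Tris pH 7.5, MgCl2, DTT, Brij-35. 20 min compound preincubation, 60 min reaction at RT. Normalized to DMSO wells with and without enzyme.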

[7] = qHTS for small molecule inhibitors of Yes1 kinase: Counter Assay (AID 686950);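 note: no kinase present so only ADP-Glo detection of a fixed ADP amount is tested; luminescence from ADP-Glo reporting ADP in a fixed ATP and ADP mixture; 0% = DMSO wells with ATP plus ADP and -100% = ATP-only wells without ADP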
In short: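 Enzyme-free ADP-Glo interference check: compounds were preincubated 20 min in buffer, then an ATP/ADP mix (0.08 mM ATP, 0.02 mM ADP final) was added for 60 min at room temperature before two-step ADP-Glo luminescence detection.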

[8] = molecular target: Glutathione peroxidase 1 (Homo sapiens) (UniProt P07203); assay: Primary qHTS Assay for Inhibitors of Recombinant Selenoprotein Glutathione Peroxidase 1 (GPX1) (AID 1845191); note: nearly all actives have a fitted effect of over 65% in size
Sequence of Glutathione peroxidase 1 (Homo sapiens) (P07203 whole entry, looked up): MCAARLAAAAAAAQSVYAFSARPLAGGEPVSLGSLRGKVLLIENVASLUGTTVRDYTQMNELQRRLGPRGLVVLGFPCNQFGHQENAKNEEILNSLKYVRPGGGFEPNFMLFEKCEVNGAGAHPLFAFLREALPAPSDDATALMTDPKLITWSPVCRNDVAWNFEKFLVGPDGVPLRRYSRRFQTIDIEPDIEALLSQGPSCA
In short: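 Recombinant GPX1 (10 nM final) was preincubated with compound for 30 min at room temperature, then reacted with 1 mM GSH, 0.5 mM CHP, 0.5 mM NADPH and 100 nM glutathione reductase; NADPH fluorescence (340/450 nm) was read at 0 and 15 min.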

[9] = P-glycoprotein substrates identified in KB-8-5-11 adenocarcinoma cell line, qHTS therapeutic library screen (AID 1346987); note: % is set by controls: 0 for no effect and ±100 for the full control effect; nearly all actives have a fitted effect of over 65% in size
In short: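 KB-8-5-11: colchicine-selected sub-line of KB-3-1 over-expressing P-gp; assay medium lacked colchicine. 72 h drug exposure at 37 degree C, CellTiter-Glo.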

[10] = qHTS Assay for Lipid Storage Modulators (AID 1519; calls by dose curve; for activity change, negative = inhibition: % is set by controls: 0 for no effect and ±100 for the full control effect); conditions: Drosophila S3 cells, BODIPY lipid droplet/cell ratio, laser cytometry, cells loaded with oleic acid
In short: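 Cells seeded at 5,000 per well were treated with compounds over a concentration series and loaded with oleic acid (400 uM, as added). Lipid droplet fluorescence (488 nm excitation, 500-530 nm channel) was read by laser-scanning cytometry and normalized to 20 uM Triacsin C.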

[11] = molecular target: DNA repair nuclease/redox regulator APEX1 (Homo sapiens) (UniProt P27695); assay: qHTS Validation Assay for Inhibitors of the Human Apurinic/apyrimidinic Endonuclease 1 (APE1) (AID 1705;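 note: TAMRA fluorescence gain over two minutes as APE1 cuts a quenched THF abasic duplex; % is set by controls: 0 for no effect and ±100 for the full control effect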)
Sequence of DNA repair nuclease/redox regulator APEX1 (Homo sapiens) (P27695 whole entry, looked up): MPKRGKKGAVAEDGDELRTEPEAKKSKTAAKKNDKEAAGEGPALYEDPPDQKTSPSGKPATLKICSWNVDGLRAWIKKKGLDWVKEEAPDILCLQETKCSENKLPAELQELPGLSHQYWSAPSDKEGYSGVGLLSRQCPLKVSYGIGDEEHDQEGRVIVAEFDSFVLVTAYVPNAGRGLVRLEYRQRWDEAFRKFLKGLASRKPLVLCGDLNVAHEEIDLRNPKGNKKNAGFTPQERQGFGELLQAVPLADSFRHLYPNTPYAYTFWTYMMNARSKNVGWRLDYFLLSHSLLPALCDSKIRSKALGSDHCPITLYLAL
In short: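 Endonuclease activity of human APE1 is followed as dequenching when the enzyme incises a tetrahydrofuran abasic site in a short duplex labelled 5'-TAMRA/3'-BHQ-2 (50 nM final), after 15 min enzyme–compound preincubation at room temperature.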

[12] = Counterscreen for APE1 Inhibitors: Fluorescent Dye Displacement Validation Assay (AID 1707);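 note: plate controls were ThO with dsDNA and no compound for no effect and ThO without dsDNA for full effect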
In short: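 Thiazole Orange displacement from dsDNA: 250 nM ThO with 50 nM TAMRA-labelled abasic-site (tetrahydrofuran) duplex in 50 mM Tris-HCl pH7.5, 50mM NaCl, 2 mM MgCl2, 0.01% Tween-20. Loss of endpoint fluorescence (ex 480 nm, em 540 nm) flags DNA binders.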

[13] = molecular target: Endonuclease 4 (Escherichia coli (strain K12)) (UniProt P0A6C1); assay: Counterscreen for APE1 Inhibitors: qHTS Validation Assay for Inhibitors of Endonuclease IV (AID 1708); note: % is set by controls: 0 for no effect and ±100 for the full control effect
In short: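 2 nM enzyme was preincubated with compounds for 15 min at room temperature in 50 mM Tris-HCl pH 7.5, 50 mM NaCl, 2 mM MgCl2, 1 mM DTT, 0.01% Tween-20. 50 nM THF-abasic TAMRA/BHQ-2 duplex substrate started the reaction.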

[14] = qHTS for differential inhibitors of proliferation of Plasmodium falciparum line 7G8 (AID 1815);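 note: potency is the fitted concentration of half-maximal effect; parasite growth measured after three days of incubation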
[15] = qHTS for differential inhibitors of proliferation of Plasmodium falciparum line GB4 (AID 1816); conditions: Potency: Plasmodium falciparum GB4 proliferation inhibition;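 note: potency is the fitted concentration of half-maximal effect; parasite growth measured after 72 h incubation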
[16] = qHTS for differential inhibitors of proliferation of Plasmodium falciparum line 3D7 (AID 1876); note: potency is the fitted concentration of half-maximal effect
[17] = qHTS for differential inhibitors of proliferation of Plasmodium falciparum line Dd2 (AID 1882); conditions: Potency: Plasmodium falciparum Dd2 proliferation inhibition; note: potency is the fitted concentration of half-maximal effect; nearly all actives have a fitted effect of over 65% in size
In short: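 SYBR Green I DNA fluorescence read-out, ex 485/em 535 nm. Signals were normalized to 0.29 uM artemisinin and DMSO wells, then corrected using vehicle-only plates flanking each stack. Parasite growth ran 72 h in erythrocytes before lysis.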

[18] = qHTS for differential inhibitors of proliferation of Plasmodium falciparum line W2 (AID 1883); conditions: Potency: Plasmodium falciparum W2 proliferation inhibition;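 note: potency is the fitted concentration of half-maximal effect; parasites grown with compound for 72 h before lysis and staining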
[19] = molecular target: ATP-dependent DNA helicase Q1 (Homo sapiens) (UniProt P46063); assay: qHTS Validation Assay for Inhibitors of RecQ-Like Dna Helicase 1 (RECQ1) (AID 2353);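 note: plate controls were DMSO vehicle for no effect and enzyme-free control for full effect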
In short: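 50 nM RECQ1T1 preincubated 15 min with compound in Tris pH 8.0 buffer with MgCl2, DTT, Tween-20 and 2.5 ug/ml poly(dI-dC); started with 200 nM TAMRA/BHQ-2 forked duplex and 2 mM ATP. Unwinding read as fluorescence (525/598 nm), two reads 2 h apart.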

[20] = molecular target: RecQ-like DNA helicase BLM (Homo sapiens) (UniProt P54132); assay: qHTS Validation Assay for Inhibitors of Bloom's syndrome helicase (BLM) (AID 2364);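 note: plate controls were DMSO vehicle for no effect and enzyme-free control for full effect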
Sequence of RecQ-like DNA helicase BLM (Homo sapiens) (P54132 whole entry, looked up): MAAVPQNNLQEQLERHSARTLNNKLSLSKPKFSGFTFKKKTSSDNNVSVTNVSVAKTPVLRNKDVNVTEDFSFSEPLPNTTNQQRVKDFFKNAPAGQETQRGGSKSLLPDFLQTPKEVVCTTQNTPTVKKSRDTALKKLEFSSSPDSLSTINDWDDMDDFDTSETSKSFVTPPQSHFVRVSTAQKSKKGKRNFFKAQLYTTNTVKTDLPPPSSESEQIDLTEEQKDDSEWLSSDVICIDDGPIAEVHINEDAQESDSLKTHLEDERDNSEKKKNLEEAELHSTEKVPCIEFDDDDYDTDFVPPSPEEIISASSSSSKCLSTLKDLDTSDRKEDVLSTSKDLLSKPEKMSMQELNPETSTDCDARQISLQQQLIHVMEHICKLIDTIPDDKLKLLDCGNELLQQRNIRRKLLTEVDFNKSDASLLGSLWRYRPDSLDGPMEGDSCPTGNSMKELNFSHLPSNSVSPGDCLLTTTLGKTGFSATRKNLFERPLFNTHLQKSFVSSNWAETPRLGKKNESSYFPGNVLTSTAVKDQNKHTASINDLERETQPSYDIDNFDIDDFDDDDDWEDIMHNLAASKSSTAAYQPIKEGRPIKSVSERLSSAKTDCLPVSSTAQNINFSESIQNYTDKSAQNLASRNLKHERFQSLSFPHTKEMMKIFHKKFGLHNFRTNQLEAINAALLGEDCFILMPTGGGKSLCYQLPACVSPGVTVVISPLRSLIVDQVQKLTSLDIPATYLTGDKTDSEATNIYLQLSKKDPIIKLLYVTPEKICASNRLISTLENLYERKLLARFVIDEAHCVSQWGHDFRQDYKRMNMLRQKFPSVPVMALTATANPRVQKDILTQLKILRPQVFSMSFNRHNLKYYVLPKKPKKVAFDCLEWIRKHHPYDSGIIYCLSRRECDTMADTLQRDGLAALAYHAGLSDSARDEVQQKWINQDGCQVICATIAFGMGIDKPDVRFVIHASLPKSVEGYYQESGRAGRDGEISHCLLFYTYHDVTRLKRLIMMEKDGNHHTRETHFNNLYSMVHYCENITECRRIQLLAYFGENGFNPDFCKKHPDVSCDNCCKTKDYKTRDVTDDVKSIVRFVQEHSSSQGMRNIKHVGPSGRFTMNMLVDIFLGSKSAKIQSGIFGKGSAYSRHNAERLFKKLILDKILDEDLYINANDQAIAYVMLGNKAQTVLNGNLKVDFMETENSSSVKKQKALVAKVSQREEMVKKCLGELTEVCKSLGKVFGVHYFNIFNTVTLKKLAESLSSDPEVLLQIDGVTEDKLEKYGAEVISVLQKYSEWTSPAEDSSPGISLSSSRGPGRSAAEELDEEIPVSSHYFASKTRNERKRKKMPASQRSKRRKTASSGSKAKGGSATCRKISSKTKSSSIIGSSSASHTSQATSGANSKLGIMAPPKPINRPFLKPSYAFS
In short: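 BLM 50 nM in 25 mM Tris-HCl pH 8.0, 5 mM NaCl, 2 mM MgCl2, 1 mM DTT, 0.01% Tween-20, 2.5 ug/ml poly(dI-dC); 15 min cpd preinc, RT. Start: 200 nM forked DNA + 2 mM ATP (final). TAMRA read, 2 reads 2 h apart.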

[21] = Quantitative high throughput screen for delayed death inhibitors of the malarial parasite plastid, 96 hour incubation (AID 488745); note: % is set by controls: 0 for no effect and ±100 for the full control effect; nearly all actives have a fitted effect of over 70% in size
In short: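 P. falciparum carrying an integrated firefly luciferase reporter, grown in erythrocytes (2% hematocrit, 0.1% parasitemia final) in RPMI 1640/0.5% Albumax, was exposed to compound for 96 h (two generations) at 37 C, 5% CO2. Luminescence decrease indicated growth inhibition.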

[22] = molecular target: Thyrotropin receptor (Homo sapiens) (UniProt P16473); assay: qHTS Assay for Antagonists of the Thyroid Stimulating Hormone Receptor (AID 488980); note: 0% is about no effect
Sequence of Thyrotropin receptor (Homo sapiens) (P16473 whole entry, looked up): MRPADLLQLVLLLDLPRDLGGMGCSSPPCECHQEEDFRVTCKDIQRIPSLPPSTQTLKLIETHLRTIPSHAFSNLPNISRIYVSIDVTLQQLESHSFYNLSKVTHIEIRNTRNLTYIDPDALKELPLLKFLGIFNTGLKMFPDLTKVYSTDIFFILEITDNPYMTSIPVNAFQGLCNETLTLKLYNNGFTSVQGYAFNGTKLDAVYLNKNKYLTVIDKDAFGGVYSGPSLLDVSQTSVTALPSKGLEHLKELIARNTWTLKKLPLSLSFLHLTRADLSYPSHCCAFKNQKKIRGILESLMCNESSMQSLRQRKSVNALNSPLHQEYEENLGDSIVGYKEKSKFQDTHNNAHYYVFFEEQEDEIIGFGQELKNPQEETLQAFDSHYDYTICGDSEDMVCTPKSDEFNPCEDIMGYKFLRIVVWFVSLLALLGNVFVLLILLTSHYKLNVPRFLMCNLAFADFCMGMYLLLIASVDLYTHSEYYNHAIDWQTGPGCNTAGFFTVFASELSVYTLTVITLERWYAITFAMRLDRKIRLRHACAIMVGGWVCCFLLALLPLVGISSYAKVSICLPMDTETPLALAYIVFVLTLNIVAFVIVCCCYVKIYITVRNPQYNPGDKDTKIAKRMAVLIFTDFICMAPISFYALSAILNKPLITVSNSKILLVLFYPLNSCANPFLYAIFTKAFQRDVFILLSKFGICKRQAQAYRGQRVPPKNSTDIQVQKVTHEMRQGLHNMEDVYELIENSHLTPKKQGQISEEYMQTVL
In short: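 Cells expressing human TSHR (HEK293) are dispensed in HBSS/HEPES containing 70 uM RO 20-1724, compound is added, then TSH at EC80 (4 nM final). Antibody in lysis buffer follows, 30 minutes at room temperature before HTRF detection.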

[23] = molecular target: Thyrotropin-releasing hormone receptor (Homo sapiens) (UniProt P34981); assay: qHTS for Small Molecule Agonists and Allosteric Enhancers of Human TRH Receptor: Validation Screen for Agonists (AID 493127;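 active = calcium activation more than 3 SD above the typical response in the agonist read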;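 note: intracellular calcium rise by fluo-8 fluorescence before TRH EC20 addition; 0% is about no effect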); conditions: TRH receptor agonist cell assay; at 2 µM; stronger effect = higher value
Sequence of Thyrotropin-releasing hormone receptor (Homo sapiens) (P34981 whole entry, looked up): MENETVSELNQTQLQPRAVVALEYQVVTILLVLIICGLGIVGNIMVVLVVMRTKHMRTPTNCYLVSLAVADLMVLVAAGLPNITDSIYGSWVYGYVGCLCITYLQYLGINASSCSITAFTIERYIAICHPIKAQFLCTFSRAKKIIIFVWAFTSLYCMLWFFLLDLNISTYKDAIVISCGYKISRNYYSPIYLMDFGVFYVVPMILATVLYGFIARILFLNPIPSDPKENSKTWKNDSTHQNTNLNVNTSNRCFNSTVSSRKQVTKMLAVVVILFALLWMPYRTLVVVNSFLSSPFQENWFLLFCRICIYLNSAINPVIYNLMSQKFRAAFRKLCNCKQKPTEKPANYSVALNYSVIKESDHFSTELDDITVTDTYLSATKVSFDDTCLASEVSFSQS
In short: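 TRHR-expressing cells were plated overnight in serum-containing medium, then loaded with fluo-8 calcium dye at room temperature for 30 min–1.5 h. After a 10 s baseline, compound was pin-transferred and calcium fluorescence (ex 480/em 530) read kinetically for agonist response.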

[24] = molecular target: Galactokinase (Homo sapiens) (UniProt P51570); assay: qHTS Validation Assay for Inhibitors of Human Galactokinase (GALK) (AID 493189); note: 0% is about no effect
In short: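 Compounds were pin-transferred into ATP buffer, then GALK-galactose mix was added (final 5 nM enzyme, 100 uM galactose, 35 uM ATP). After 1 h at room temperature, remaining ATP was measured luminescently.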

[25] = Validation screen for small molecules that induce DNA re-replication in SW480 colon adenocarcinoma cells (AID 504364); note: 0% is about no effect
In short: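 SW480 cells seeded at 250 per well were exposed to compound or DMSO for 48 hr at 37 C, 5% CO2, then stained with Hoechst for 40 min. DNA content per nucleus was imaged (405 nm ex, 500-530 nm em).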

[26] = molecular target: Voltage-gated inwardly rectifying potassium channel KCNH2 (Homo sapiens) (UniProt Q12809); assay: qHTS Assay for Small Molecule Inhibitors of the Human hERG Channel Activity (AID 588834);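 note: potency is the fitted concentration of half-maximal effect; lower thallium flux fluorescence means stronger hERG block; nearly all actives have a fitted effect of over 50% in size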
Sequence of Voltage-gated inwardly rectifying potassium channel KCNH2 (Homo sapiens) (Q12809 whole entry, looked up): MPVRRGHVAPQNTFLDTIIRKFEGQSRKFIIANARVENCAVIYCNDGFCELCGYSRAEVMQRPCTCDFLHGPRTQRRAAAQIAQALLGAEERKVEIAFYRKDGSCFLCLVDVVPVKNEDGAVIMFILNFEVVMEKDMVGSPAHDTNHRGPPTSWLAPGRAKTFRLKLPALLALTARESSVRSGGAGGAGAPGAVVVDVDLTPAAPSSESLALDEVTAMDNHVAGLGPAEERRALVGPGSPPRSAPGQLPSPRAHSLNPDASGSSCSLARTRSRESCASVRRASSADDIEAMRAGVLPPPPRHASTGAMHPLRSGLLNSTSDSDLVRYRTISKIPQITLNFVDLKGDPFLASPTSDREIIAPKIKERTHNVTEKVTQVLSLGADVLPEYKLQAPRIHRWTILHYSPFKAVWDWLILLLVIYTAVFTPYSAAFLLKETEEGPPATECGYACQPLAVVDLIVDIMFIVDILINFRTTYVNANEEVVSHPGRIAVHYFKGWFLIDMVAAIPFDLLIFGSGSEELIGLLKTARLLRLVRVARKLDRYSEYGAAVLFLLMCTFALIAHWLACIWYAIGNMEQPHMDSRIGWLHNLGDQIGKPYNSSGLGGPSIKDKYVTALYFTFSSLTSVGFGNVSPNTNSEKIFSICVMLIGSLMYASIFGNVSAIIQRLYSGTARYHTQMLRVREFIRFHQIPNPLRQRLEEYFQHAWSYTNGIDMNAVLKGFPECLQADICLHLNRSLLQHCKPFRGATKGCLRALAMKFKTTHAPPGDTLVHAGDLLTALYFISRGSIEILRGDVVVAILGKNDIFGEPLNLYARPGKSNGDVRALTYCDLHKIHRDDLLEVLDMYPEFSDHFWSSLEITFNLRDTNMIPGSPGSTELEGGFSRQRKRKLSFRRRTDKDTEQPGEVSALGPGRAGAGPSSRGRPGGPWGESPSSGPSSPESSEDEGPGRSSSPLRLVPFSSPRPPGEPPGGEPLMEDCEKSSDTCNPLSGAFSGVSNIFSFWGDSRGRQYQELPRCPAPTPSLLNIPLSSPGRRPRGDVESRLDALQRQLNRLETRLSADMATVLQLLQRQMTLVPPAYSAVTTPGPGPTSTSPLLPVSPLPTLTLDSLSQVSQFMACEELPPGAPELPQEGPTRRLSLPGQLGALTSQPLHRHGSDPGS
In short: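 Measured: FluxOR fluorescence after thallium stimulation in U2OS cells transduced with hERG by baculovirus. Compounds pre-incubated around 10 min; medium Opti-MEM with 2% FCS. AC50 from Hill equation.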

[27] = tested on: Zika virus NS2B-NS3 protease; assay: Primary screen GU AMC qHTS for Zika virus inhibitors (AID 1347154);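 note: 0% = no-inhibitor control and -100% = no-enzyme control; nearly all actives have a fitted effect of over 70% in size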
In short: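 Unlinked Zika NS2B hydrophilic domain/NS3 protease domain noncovalent complex (25 nM final) in 10 mM Tris-HCl pH 8.0, 0.01% Tween 20, with AMC peptide substrate. Fluorescence (ex 340, em 450 nm) change over 15 min, room temperature; percent inhibition fitted to 4-parameter Hill equation.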

[28] = qHTS to identify inhibitors of the type 1 interferon - major histocompatibility complex class I in skeletal muscle: primary screen against the NCATS Mechanism Interrogation Plate v5.0 (MIPE) Libary (AID 1347411)
In short: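 Immortalized human C25cl48 myoblasts with HiBit knocked into endogenous HLA-B*08:01 were stimulated with 4.0 ng/ml IFN-beta and exposed to compounds (11-point 1:3 titration, top 46 uM final) for 24 hrs at 37 C; HiBiT lytic luminescence measured.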

[29] = molecular target: Cytochrome P450 2D6 (Homo sapiens) (UniProt P10635); assay: Cytochrome P450 family 2 subfamily D member 6 (CYP2D6) small molecule antagonists: luciferase biochemical (cell-free) qHTS assay (AID 1645840; active = well fitted curve in the direction sought with a large enough effect in the repeat runs; an effect the other way counts as inactive or inconclusive; note: potency is the fitted concentration of half-maximal effect; nearly all actives have a fitted effect of over 55% in size)
Sequence of Cytochrome P450 2D6 (Homo sapiens) (P10635 whole entry, looked up): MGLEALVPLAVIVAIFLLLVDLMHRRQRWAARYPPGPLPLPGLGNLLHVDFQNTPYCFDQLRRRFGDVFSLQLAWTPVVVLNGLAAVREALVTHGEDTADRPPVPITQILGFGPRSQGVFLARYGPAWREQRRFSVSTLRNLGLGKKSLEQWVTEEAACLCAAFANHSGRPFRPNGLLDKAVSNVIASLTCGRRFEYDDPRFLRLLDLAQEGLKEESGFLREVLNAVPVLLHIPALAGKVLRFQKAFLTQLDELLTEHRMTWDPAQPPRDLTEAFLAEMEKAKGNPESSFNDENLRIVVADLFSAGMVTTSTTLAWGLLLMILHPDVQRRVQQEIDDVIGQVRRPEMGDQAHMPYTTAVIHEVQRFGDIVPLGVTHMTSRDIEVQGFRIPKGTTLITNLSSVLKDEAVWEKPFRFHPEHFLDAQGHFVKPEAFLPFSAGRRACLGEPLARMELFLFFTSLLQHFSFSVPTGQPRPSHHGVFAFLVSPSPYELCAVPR
In short: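 P450-Glo luminescent screen: recombinant CYP2D6 enzyme–proluciferin substrate mix preincubated with compound 10 min at room temperature, then NADPH regeneration added for 1 h at room temperature. Detection reagent added for 20 min; luciferin light read as relative luminescence units.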

[30] = NCATS anti-infectives library activity on HEK293 viability as a counter-qHTS vs the C. elegans viability qHTS (AID 1745854); note: % is set by controls: 0 for no effect and ±100 for the full control effect
In short: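 HEK293 cells, 1500 per well, exposed 24 hr at 37C in 5% CO2 to compounds in a 1:5 titration, up to 41.7 uM final. Viability read as CellTiter-Glo luminescence after 10 min at room temperature.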

[31] = NCATS anti-infectives library activity on the primary C. elegans qHTS viability assay (AID 1745855; calls by dose curve)
In short: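 Viability is taken from GFP fluorescence of PE254-GFP-FLuc C. elegans imaged by laser cytometry over 7 days. Ten L1 worms per well grow at 21 °C on TOP10 E. coli capsules with titrated compound; levamisole marks toxicity.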

[32] = measured here: PEO1 parental Z-AUC

O=c1sn(-c2cccc3ccccc23)c(=O)n1Cc1ccccc1
0.135: Z-AUC [5, 32]
inactive: Potency [1] | Potency [2] | Potency [4] | Z-AUC [5] 0.462
0.0223: Z-AUC ([5]; measured here: PEO4 Z-AUC)
inactive and 7.42 µM (active): Potency [3]

CN(c1ccc(NC(=O)Nc2ccc(OC(F)(F)F)cc2)cc1)c1ccnc(Nc2cccc(S(N)(=O)=O)c2)n1
inactive: outcome [7] | Potency [8]
active: Potency [6] 0.0823 µM | Potency [1] 18.4 µM | Potency [2] 3.66 µM | Potency [3] 1.03 µM

NC1CCCN(c2c(/C=C3\SC(=O)NC3=O)cccc2-c2ccccc2)C1 (stereo unspecified)
inactive: Potency [1] | Potency [9] | Potency [8]

COc1cc(OC)c(C(=O)/C=C/c2ccccc2)c2c1C=CC(C)(C)O2
active: Potency [2] 16.4 µM | Potency [3] 18.4 µM
inactive: Potency [1] | Potency [8]

O=S(=O)(NCCNC/C=C/c1ccc(Br)cc1)c1cccc2cnccc12
active: Potency [14] 8.91 µM | Potency [15] 12.6 µM | Potency [16] 11.2 µM | Potency [17] 8.91 µM | Potency [18] 5.01 µM | Potency [26] 2.82 µM | Potency [29] 4.77 µM | Potency [2] 16.6 µM
inactive: activity change, negative = inhibition ([10]; at 57.5 µM (top of the series)) -23.6% | Potency [11] | Potency [12] | Potency [13] | Potency [19] | Potency [20] | Potency [21] | outcome [22] | activation [23] 5.62% | outcome [24] | outcome [25] | Potency [1] | Potency [27] | Potency [28] | outcome [30] | Potency [31] | Potency [8] | Potency [4] | Z-AUC [5] 0.684
-29.8%: max response ([10]; measured here: cell count channel max response)
1.26: Z-AUC [5, 32]
-49.7%: max response ([10]; measured here: lipid channel max response)
0.757: Z-AUC ([5]; measured here: PEO4 Z-AUC)

Nc1ncnc2c1ncn2[C@H]1O[C@H](CO)[C@@H](O)[C@@H]1O
inactive: Potency [1]
active: Potency [2] 39.8 µM | Potency [3] 39.8 µM

O=C(/C=C/c1nc2ccccc2[nH]1)c1c(-c2ccccc2)c2cc(Cl)ccc2[nH]c1=O
inactive: Potency [8]
active: Potency [1] 7.31 µM | Potency [2] 1.16 µM | Potency [3] 1.03 µM

CCOC(=O)c1c2c3c(cccc3[nH]c1=O)C(=O)c1ccccc1-2
inactive: Potency [1] | Potency [9] | Potency [2] | Potency [8]

COc1cc2ncnc(Nc3ccc(NC(=O)c4ccccc4)cc3)c2cc1OC
active: Potency [1] 20.6 µM | Potency [2] 8.2 µM | Potency [3] 5.8 µM
inactive: Potency [8]
